Assay results reported in the supplement of paper PMC10646978.
± gives the standard deviation.

Experiments:
Settings in all cases: modulator concentration 10 µM
[1] = system: RAW-Dual (murine macrophage reporter line); assay: NF-kB reporter (SEAP) activity fold change vs agonist alone; higher = enhanced NF-kB activity
In short: (§1)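 Compound reached 10 μM final in each well by pin transfer, onto RAW-Dual murine macrophage reporter cells seeded at 50 000 per well in 384-well plates. After 1 hour at 37 °C, the cells were stimulated overnight with a PRR agonist. SEAP in the supernatant was read with QUANTI-Blue at 620 nm absorbance for NF-κB, and Lucia luciferase was read with QUANTI-Luc luminescence for IRF. Each signal was turned into fold change against the mean agonist-only control on the same plate, and two replicate plates were averaged with propagated errors.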

[2] = system: RAW-Dual (murine macrophage reporter line); assay: IRF reporter (Lucia luciferase) activity fold change vs agonist alone; higher = enhanced IRF activity
In short: as §1

[3] = system: RAW-Dual (murine macrophage reporter line); assay: viability score (confluency relative to resting cells, overnight) (fraction); higher = more viable, active = viable (0.7 or more)
In short: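 In 384-well plates, RAW-Dual macrophages received compound at a final 10 μM overnight. Two confluency masks were then made with IncuCyte software from IncuCyte images of all imaged wells. The viability score is defined as confluency relative to resting cells. Passing the cutoff required both masks to lie above 70% of resting cells.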

[4] = agonist: CpG ODN 1826 0.5 ug/mL

Row | Structure (SMILES) | NF-kB reporter [1, 4] | NF-kB reporter ([1]; agonist: LPS 0.1 ug/mL) | NF-kB reporter ([1]; agonist: MPLA […]) | IRF reporter ([2]; agonist: 3'3'-cGAMP 10 ug/mL) | IRF reporter ([2]; agonist: LPS 0.1 ug/mL) | IRF reporter ([2]; agonist: MPLA […]) | viability score [3]
1 | CCCN(CCC)CCc1cccc2c1CC(=O)N2.Cl | 0.998 ± 0.079 | 0.945 ± 0.046 | 1.03 ± 0.074 | 0.926 ± 0.071 | 0.925 ± 0.037 | 0.912 ± 0.083 | 0.997 (active)
2 | Oc1ccc(N=Cc2ccccc2F)cc1 | 0.861 ± 0.099 | 0.887 ± 0.079 | 1.1 ± 0.064 | 0.304 ± 0.012 | 0.686 ± 0.028 | 1.36 ± 0.14 | 0.879 (active)
3 | CCCCCCOc1ccc(N2C(=O)CC(N3CCN(Cc4ccc5c(c4)OCO5)CC3)C2=O)cc1 (stereo not drawn) | 0.919 ± 0.073 | 1.07 ± 0.075 | 0.9 ± 0.055 | 0.929 ± 0.032 | 1.38 ± 0.17 | 1.32 ± 0.12 | 0.991 (active)
4 | CCCCCc1ccc(-c2ccc(-c3noc(-c4ccc(CCCC)cc4)n3)cc2)cc1 | 0.969 ± 0.08 | 0.97 ± 0.07 | 0.914 ± 0.086 | 0.94 ± 0.067 | 1.32 ± 0.25 | 1.45 ± 0.31 | 1.01 (active)
5 | COc1ccc2ccccc2c1-c1nnc2ccc(C(F)(F)F)cn12 | 0.87 ± 0.1 | 0.997 ± 0.056 | 0.854 ± 0.089 | 0.992 ± 0.036 | 1.37 ± 0.18 | 1.07 ± 0.2 | 1.01 (active)
6 | CC1=C(C(=O)OC(C)C)C(c2cccc([N+](=O)[O-])c2)C(C(=O)OC2CN(C(c3ccccc3)c3ccccc3)C2)=C(N)N1 (stereo not drawn) | 1.58 ± 0.068 | 1.82 ± 0.15 | 2.56 ± 0.17 | 0.36 ± 0.021 | 1.66 ± 0.24 | 2.12 ± 0.44 | 0.902 (active)
7 | Nc1nc(Cl)nc2c1ncn2[C@@H]1O[C@H](CO)[C@@H](O)[C@@H]1F | 2.13 ± 0.16 | 1.41 ± 0.13 | 1.4 ± 0.087 | 1.08 ± 0.26 | 1.01 ± 0.045 | 0.918 ± 0.15 | 0.482 (inactive)
8 | CCn1nc(C)c(S(=O)(=O)N2CC3CC2CS3)c1C (stereo not drawn) | 0.892 ± 0.039 | 0.936 ± 0.075 | 0.959 ± 0.051 | 1.04 ± 0.055 | 1.17 ± 0.23 | 1.29 ± 0.41 | 0.988 (active)
9 | NC(=O)c1ccc(I)c([N+](=O)[O-])c1 | 0.743 ± 0.25 | 0.842 ± 0.23 | 0.828 ± 0.046 | 0.678 ± 0.024 | 0.905 ± 0.32 | 1 ± 0.13 | 0.981 (active)
10 | O=C(Nc1ccc(-c2cn3ccsc3n2)cc1)NC1CCCCC1 | 2.23 ± 0.14 | 1.16 ± 0.12 | 1.59 ± 0.11 | 0.5 ± 0.032 | 0.923 ± 0.086 | 1.22 ± 0.18 | 0.826 (active)
11 | CNC(=O)[C@H](Cc1c[nH]c2ccccc12)NC(=O)[C@@H](CC(=O)NO)CC(C)C | 1.1 ± 0.26 | 1.33 ± 0.074 | 1.07 ± 0.074 | 0.88 ± 0.035 | 1.07 ± 0.12 | 1.12 ± 0.12 | 0.995 (active)
12 | Oc1ccc(C=Cc2cc(O)cc(O)c2)cc1 | 0.984 ± 0.074 | 0.848 ± 0.042 | 1.23 ± 0.029 | 0.493 ± 0.028 | 0.48 ± 0.087 | 0.403 ± 0.084 | 0.904 (active)
13 | COc1ccc(Cl)cc1C(=O)Nc1ccc(NC(=O)c2ccccc2)cc1 | 0.907 ± 0.079 | 1.12 ± 0.11 | 0.949 ± 0.057 | 0.937 ± 0.023 | 1.34 ± 0.2 | 1.09 ± 0.25 | 1.02 (active)
14 | CN[C@H]1CC[C@@H](c2ccc(Cl)c(Cl)c2)c2ccccc21.Cl | 0.407 ± 0.039 | 0.757 ± 0.049 | 1.49 ± 0.14 | 1.18 ± 0.1 | 1.27 ± 0.084 | 1.97 ± 0.23 | 0.258 (inactive)
15 | CC(Sc1ccc(Cl)cc1)C(=O)NCc1cccnc1 (stereo not drawn) | 1.07 ± 0.09 | 0.846 ± 0.065 | 1.08 ± 0.2 | 0.846 ± 0.031 | 0.905 ± 0.058 | 0.741 ± 0.14 | 0.992 (active)
16 | NC(=O)c1cc(NC(=O)c2ccc(Cl)c(Cl)c2)cc(C(N)=O)c1 | 1.15 ± 0.073 | 1.04 ± 0.13 | 1.01 ± 0.048 | 0.88 ± 0.032 | 0.943 ± 0.048 | 0.964 ± 0.096 | 0.997 (active)
17 | Nc1nc(Cl)nc2c1ncn2[C@H]1C[C@H](O)[C@@H](CO)O1 | 1.91 ± 0.4 | 1.39 ± 0.11 | 1.65 ± 0.12 | 0.723 ± 0.055 | 1.09 ± 0.096 | 1.08 ± 0.22 | 0.244 (inactive)
18 | Cc1cc(OC2CN(C(=O)Cc3c[nH]c4ccccc34)C2)cc(=O)n1C1CC1 | 1.1 ± 0.055 | 1.1 ± 0.091 | 0.997 ± 0.11 | 1 ± 0.05 | 1.2 ± 0.076 | 1.23 ± 0.12 | 0.983 (active)
19 | COc1ccc(C=CC(=O)Nc2ccc([N+](=O)[O-])cc2)cc1Br | 1.06 ± 0.17 | 0.991 ± 0.14 | 0.905 ± 0.11 | 0.996 ± 0.044 | 1.28 ± 0.18 | 1.43 ± 0.42 | 1.01 (active)
20 | Cc1cc(=O)[nH]c(=S)[nH]1 | 1.04 ± 0.09 | 1.02 ± 0.11 | 1 ± 0.035 | 0.99 ± 0.073 | 0.969 ± 0.084 | 1.01 ± 0.08 | 1 (active)
21 | O=C(NCCNC(=O)c1ccccc1Cl)c1ccc(NC(=O)C2CC2)cc1 | 0.924 ± 0.04 | 1.01 ± 0.084 | 1.67 ± 0.56 | 1.02 ± 0.052 | 1.36 ± 0.25 | 1.69 ± 0.5 | 0.98 (active)
22 | COc1cc2nc(N3CCN(C(=O)C4CCCO4)CC3)nc(N)c2cc1OC.Cl (stereo not drawn) | 0.503 ± 0.069 | 0.98 ± 0.24 | 0.904 ± 0.054 | 0.913 ± 0.055 | 1.34 ± 0.31 | 1.07 ± 0.14 | 0.988 (active)
23 | N#CC[C@@H](C1CCCC1)n1cc(-c2ncnc3[nH]ccc23)cn1 | 1.95 ± 0.28 | 0.915 ± 0.29 | 0.914 ± 0.051 | 0.164 ± 0.0051 | 0.359 ± 0.081 | 0.595 ± 0.067 | 0.999 (active)
24 | Cc1ccc(NC(=O)c2ccc(CN3CCN(C)CC3)cc2)cc1Nc1nc(-c2cccnc2)cs1 | 0.228 ± 0.018 | 1.18 ± 0.067 | 1.74 ± 0.17 | 0.414 ± 0.051 | 0.703 ± 0.051 | 0.691 ± 0.058 | 0.981 (active)
